Results from PubChem BioAssay (NCI).
About 83,000 compounds went through this panel and 20% of them were active in at least one assay; those are over-represented in the sample as a whole.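 In brief: 96-well plates, 48 h treatment, single concentration, percent growth endpoint.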 Values without a mark were called inactive. Calls of active or inactive are those of the source. The calls were made as follows: active = growth percent below 10; inactive = the rest.

How the values were obtained:
Assay in all cases: NCI-60 one-dose screen, 48 h (100 = growth as untreated, 0 = no growth, -100 = all killed)
NCI-H226 lung = settings: 10 µM
NCI-H322M lung = settings: 10 µM
HOP-62 NSCLC = settings: 10 µM
NCI-H460 lung = settings: 10 µM
NCI-H522 lung = settings: 10 µM
A549/ATCC NSCLC = settings: 10 µM
DU-145 prostate = settings: 10 µM
K-562 leukemia = settings: 10 µM
SF-539 CNS = settings: 10 µM
M14 melanoma = settings: 10 µM
HCT-15 colon = settings: 10 µM
HT29 colon = settings: 10 µM
SNB-19 CNS = settings: 10 µM
U251 CNS = settings: 10 µM
PC-3 prostate = settings: 10 µM
LOX IMVI melanoma = settings: 10 µM
MOLT-4 leukemia = settings: 10 µM
SR leukemia = settings: 10 µM
RPMI-8226 leukemia = settings: 10 µM
MDA-MB-468 breast = settings: 10 µM unless noted

Row | SMILES | growth (NCI-H226 lung) | growth (NCI-H322M lung) | growth (HOP-62 NSCLC) | growth (NCI-H460 lung) | growth (NCI-H522 lung) | growth (A549/ATCC NSCLC) | growth (DU-145 prostate) | growth (K-562 leukemia) | growth (SF-539 CNS) | growth (M14 melanoma) | growth (HCT-15 colon) | growth (HT29 colon) | growth (SNB-19 CNS) | growth (U251 CNS) | growth (PC-3 prostate) | growth (LOX IMVI melanoma) | growth (MOLT-4 leukemia) | growth (SR leukemia) | growth (RPMI-8226 leukemia) | growth (MDA-MB-468 breast)
1 | Cn1cc(-c2cc3nc(-c4c[nH]c5ccccc45)cc(N)n3n2)c2cc(Cl)ccc21 | -30.4% (active) | -98.8% (active) | -86.4% (active) | -58.2% (active) | -72.1% (active) | -84.6% (active) | -92.6% (active) | 0.698% (active) | -92.5% (active) | -89.3% (active) | -84% (active) | -69.3% (active) | -78.2% (active) | -91.8% (active) | -85.3% (active) | -91.6% (active) | -48.8% (active) | -8.96% (active) | -25.5% (active) | -85.9% (active)
2 | COc1ccccc1-n1cc(C#N)c(N)c1C(=O)c1ccc(Cl)cc1Cl | 34.5% | 48% | 38.2% | 12.5% | -55.6% (active) | 41.9% | 35.4% | 12.5% | -0.792% (active) | 20.4% | 24.4% | -14.7% (active) | 30.1% | 16.6% | 18.8% | 39.5% | 20.3% | 11.5% | 14.7% | 15.8%
3 | COc1ccc(NCc2cn(-c3ccc(C(=O)O)cc3)nc2-c2ccc(F)cc2)cc1C(F)(F)F | 66.3% | 62% | 66.3% | 37.2% | 40.2% | 35.8% | 69.3% | 41.3% | 53.9% | 51.5% | 43.7% | 51% | 39.3% | 29.5% | 36.3% | 43.8% | 40.7% | 50.7% | 37.6% | 65.1%
4 | CCOC(=O)c1ccc(NC(=O)CSC(CC(=O)c2sc(Nc3ccccn3)nc2C)c2ccccc2F)cc1 (stereo unspecified) | 4.65% (active) | 17.5% | 3.54% (active) | -40.7% (active) | -22.7% (active) | 1.12% (active) | 1.39% (active) | 5.79% (active) | -27.3% (active) | 0.872% (active) | -42% (active) | -28.3% (active) | 21.1% | -70.4% (active) | 0.809% (active) | -76.8% (active) | 11.5% | 4.27% (active) | -14.2% (active) | 3.8% (active)
5 | O=C(c1ccc(F)cc1)C(c1c[nH]c2ccccc12)c1c[nH]c2ccccc12 | 36.5% | 90.5% | 91.5% | 33.9% | 50.7% | 91.7% | 33.5% | 5.35% (active) | 88% | 74.7% | 7.29% (active) | 30.8% | 92.6% | 74.8% | 41% | -76.3% (active) | 26.6% | 10.5% | 18.9% | 23.1%
6 | O=C(c1ccc(Cl)cc1)C(c1c[nH]c2ccccc12)c1c[nH]c2ccccc12 | -50.8% (active) | 38.1% | 16% | -53.5% (active) | -82.6% (active) | 4.91% (active) | -91.7% (active) | 0.546% (active) | -94.2% (active) | -71% (active) | -63.9% (active) | -71.1% (active) | 22.4% | -89.1% (active) | -33.2% (active) | -85.1% (active) | -1.68% (active) | -12.2% (active) | -27.9% (active) | -71.1% (active)
7 | Cn1cc(-c2nnc(N)nc2-c2c[nH]c3ccc(F)cc23)c2cc(Br)cnc21 | 89.3% | 79.1% | 56.8% | 39.7% | 23.8% | 66.2% | 89.4% | 42.8% | 64.5% | 77.4% | 59.8% | 71.6% | 58.3% | 57.1% | 56.8% | 47% | 4.34% (active) | 9.16% (active) | 59.1% | 13.8%
8 | COc1ccc2[nH]cc(-c3nc(N)nnc3-c3cn(C)c4ncc(Br)cc34)c2c1 | 8.48% (active) | 35% | 26.5% | 1.08% (active) | -55.1% (active) | 17.7% | 11.1% | 3% (active) | -3.25% (active) | 6.91% (active) | 12.3% | -27.1% (active) | 30% | 5.39% (active) | 10.5% | 20% | 2.27% (active) | 3% (active) | -16% (active) | -8.06% (active)
9 | O=[N+]([O-])c1cccc(-c2nnc3c(/C=C/c4ccccc4O)nc4ccccc4n23)c1 | 33.1% | 55.8% | 52.8% | 28.8% | 55.3% | 57.8% | 63% | 24.1% | 46.2% | 29.8% | 52.5% | 48.6% | 87% | 76.7% | 52.2% | 56.1% | 38.7% | 51.8% | 54.9% | 52%
10 | Cc1cc(N=C2NC(=O)/C(=C/c3cc(C(C)(C)C)c(O)c(C(C)(C)C)c3)S2)n[nH]1 | 10.3% | 28.6% | 8.56% (active) | 0.397% (active) | -26.1% (active) | 9.9% (active) | 27.2% | 18.3% | 18.9% | 24.7% | 6.98% (active) | 9.22% (active) | 21.1% | 6.8% (active) | 10.7% | 1.11% (active) | 11% | 12.2% | 1.11% (active) | -0.214% (active)
11 | Cc1ccc(COc2ccc(NC(=O)Nc3ccc(Cl)c(C(F)(F)F)c3)cc2)cc1 | 75.7% | 77.4% | 97.9% | 59.5% | 44.9% | 64.7% | 81.5% | 66.7% | 78.7% | 93.4% | 52.2% | 80.6% | 75.8% | 69.8% | 38.4% | 15.6% | 73.5% | 55% | 39.5% | -14.4% (active)
12 | Cn1cc(/C=C(/SS/C(=C/c2cn(C)c3cccc(C(=O)O)c23)C(=O)O)C(=O)O)c2c(C(=O)O)cccc21 | 97.7% | 102% | 103% | 110% | 92.6% | 99.6% | 104% | 87.4% | 98.5% | 115% | 99.4% | 107% | 102% | 99.6% | 97.2% | 48.9% | 111% | 98.7% | 105% | 103%
13 | O=C(CSc1nc2ccccc2c(=O)n1-c1ccc(Cl)cc1)Nc1ccc(-c2nc3ccccc3[nH]2)cc1 | 30.1% | 37.5% | 5.56% (active) | -12.6% (active) | 15.9% | -16.8% (active) | -8.05% (active) | 2.71% (active) | -29.4% (active) | -36.6% (active) | -7.08% (active) | -38.9% (active) | 18.3% | -61.4% (active) | -54.2% (active) | -88.2% (active) | -7.88% (active) | -15.2% (active) | 22.4% | -41.7% (active)
14 | O=C(Nc1ccc(OCc2ccc(Cl)cc2)cc1)Nc1ccc(Cl)c(C(F)(F)F)c1 | 6.46% (active) | 25.9% | 19.5% | 7.92% (active) | -16.7% (active) | 16.2% | 26.6% | 7.62% (active) | 7.92% (active) | 12.5% | 9.07% (active) | 8.31% (active) | 11% | 6.47% (active) | -7.44% (active) | -72.5% (active) | 9.92% (active) | 2.46% (active) | -9.46% (active) | -15.2% (active)
15 | CCn1c(SCC(=O)Nc2ccc(-c3nc4ccccc4[nH]3)cc2)nc2ccccc2c1=O | -65.5% (active) | -68.3% (active) | -80.4% (active) | -56.2% (active) | -74.2% (active) | -71.2% (active) | -50.3% (active) | -11.3% (active) | -87.3% (active) | -87.9% (active) | -50% (active) | -64.9% (active) | -63.5% (active) | -74.9% (active) | -80.6% (active) | -63% (active) | 3.3% (active) | -15.2% (active) | -11.4% (active) | -81% (active)
16 | Cc1cc(N(CCNc2ccnc3cc(Cl)ccc23)Cc2ccc3c(c2)OCO3)nc(N2CCCC2)n1 | – | – | – | – | – | – | – | – | – | – | – | – | – | – | – | – | – | – | – | -39.4% (active)
17 | COc1ccc(C2c3sc4ccc(C)cc4c3Oc3nc[nH]c(=O)c32)cc1 (stereo unspecified) | 80.5% | 105% | 69.4% | 95.6% | 42.7% | 97.9% | 105% | 36.2% | 79.3% | 73.2% | 40.6% | 112% | 75.3% | 73.5% | 74.9% | 92.5% | 77.9% | 39.4% | 90.8% | 61.3%
